Bioassay records (PubChem BioAssay)
HCMV inh – inhibitors of human cytomegalovirus; actives 4.5% (n = 410,000); HFF cells, HCMV-luciferase reporter, 72 h; stronger effect = lower value; activity change, negative = inhibition, % at 57.5 µM; in the data active means activity change below about -60%; inconclusive means no clear call, values can overlap the other calls; inactive means above about -39%; further: on the % scale 0 is the no-effect control and ±100 the full control effect
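Human foreskin fibroblasts infected with luciferase-reporter HCMV at MOI 1 PFU/cell, compounds at two doses. Luciferase measured 72 h post infection; normalized to buffer-only basal and Salinomycin (10uM) controls.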
HCV inh – HCV inhibition; Huh7.5.1 HCVcc-Cre infection, luciferase reporter, 44 h; Potency, µM (titrated, usually from 41.8 µM), without a hit: top-dose activity change, negative = inhibition, usual class: inhibitors; actives 3.4% (n = 340,000); further: potency means the concentration at half of the fitted maximal effect; on the % scale 0 is the no-effect control and ±100 the full control effect
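Infectious HCVcc-Cre (~0.5 moi) was added to cells just after compound, with cells seeded 4 h earlier at 1,000 per well. Luciferase activity after 44 h culture reported infection; substrate was incubated 15 min at room temperature before reading.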
Pf growth 48h – P. falciparum growth inhibition at 48 hours (one generation) | P. falciparum luciferase growth in erythrocytes, 48 h | Potency, µM (titrated, usually from 28.7 µM), for the others: at the top dose activity change, negative = inhibition, usual class: inhibitors | actives 5.9% (n = 310,000); further: potency means the concentration at half of the fitted maximal effect; on the % scale 0 is the no-effect control and ±100 the full control effect
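Luminescence readout; reporter = integrated firefly luciferase in P. falciparum. RBC culture at 2% hematocrit, 0.1% parasitemia final, 37 C/5% CO2; decreased signal taken as growth inhibition.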
Shiga toxin inh – Shiga toxin inhibition | Vero cells, Shiga toxin protein synthesis inhibition reporter | inhibition, % at 38.7 µM | actives 9.2% (n = 290,000) | AID 2315; in the data active means inhibition mostly above about 28%, no sharp cut-off; inactive means mostly below about 43%; further: 0% is about no effect
Pf growth 96h – inhibits malaria parasite growth, 96 h. P. falciparum luciferase reporter growth, 96 h. Potency, µM (series often up to 28.7 µM), for the others: at the highest dose activity change, negative = inhibition, hits mostly inhibitors. actives 6.9% (n = 320,000); further: potency means the concentration at half of the fitted maximal effect; on the % scale 0 is the no-effect control and ±100 the full control effect
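Readout is luminescence from an integrated firefly luciferase in P. falciparum. Red cells, 2% hematocrit and 0.05% parasitemia final, were cultured with compound through two parasite generations (96 hours) at 37 C, 5% CO2.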
Cycloheximide cs – counter-screen for Shiga toxin inhibitors: cycloheximide protein synthesis inhibition; AID 2314; cell reporter, cycloheximide protein synthesis inhibition counterscreen; actives 12% (n = 300,000); max response, %; in the data active means max response mostly above about 13%, no sharp cut-off; inactive means mostly below about 14%; further: read at 38.3 µM for the half of the compounds with a filed dose; 0% is about no effect
Starred values were filed as active, the others as inactive; i = inactive; ? = inconclusive; . = no result shown. The list is not random: actives were taken first. Their share in the collection is about 21%. Unless noted, the call rests on the fitted dose curve; in most records, active means well fitted inhibition curve with a large enough effect; inconclusive means small, poorly fitted or top-dose-only effect, or another doubt; inactive means no such curve, though single readings can be large or run the other way.

SMILES	HCMV inh	HCV inh	Pf growth 48h	Shiga toxin inh	Pf growth 96h	Cycloheximide cs
CCC1(c2ccccc2)NC(=O)N(CC(=O)Nc2cc(S(=O)(=O)N3CCCCCC3)ccc2OC)C1=O (stereo unspecified)	-12	14µM*	9.3µM*	.	7.4µM*	.
CN(C)CCN(C(=O)c1ccc(S(=O)(=O)N2CCc3ccccc32)cc1)c1nc2ccc(F)cc2s1	44	7%	28%	79*	30%	16
CCOc1cccc(CNCCc2c(C)[nH]c3ccc(OC(F)(F)F)cc23)c1O	-101*	?	1.9µM*	-14	?	-7
COc1ccc(CNC(=O)CN(Cc2ccc(Cl)cc2)S(=O)(=O)c2ccccc2)cc1	-2	-12%	-18%	16	.	-2
CC(=O)c1cccc(Nc2nc(=O)c3cccnc3s2)c1	63	-20%	.	6	-5%	6
Cc1cc(C)cc(Nc2nc(-c3ccc(S(=O)(=O)N4CCCC4)cc3)cs2)c1	-77*	10µM*	?	-10	6%	-2
CCOc1cccc(OCCCn2c(-c3ccc(Br)cc3)nc3ccccc3c2=O)c1	-13	.	.	.	.	.
Cc1ccsc1/C=N/NC(=O)C1C(=O)NCC1c1ccccc1 (stereo unspecified)	?	2%	52%	-4	34%	-2
O=C(NCc1ccccn1)Nc1ccc(Br)cc1	1	17%	13%	29*	1.7µM*	12*
Cc1c(N2C(=O)C3C4C=CC(C4)C3C2=O)c(=O)n(-c2ccccc2)n1C (stereo unspecified)	-21	16%	26%	18	0%	8
CC(C)n1cnnc1SCC(=O)Nc1cccc(S(=O)(=O)N(C)c2ccccc2)c1	-38	?	125%	-6	?	0
COc1cc(C2C(=O)N(C3CCCCC3)CC(=O)N2C2CCCC2)ccc1OC(C)C (stereo unspecified)	-26	.	.	.	.	.
C=CCOc1cccc(C(=O)Nc2ncn[nH]2)c1	-7	4%	8%	-2	10%	-3
OCC1(CCOc2ccccc2)CCN(Cc2ccncc2)CC1	72	12%	?	-5	?	3
Cc1ccc(C(=O)c2ccc(C)cc2)cc1	5	-7%	i	79*	-28%	40*
O=C(CCC(=O)c1cccs1)NCCc1ccc(F)cc1	8	10%	15%	.	0%	.
CCCOc1ccc(CNC(=O)c2ccc(-n3c(C)cc4c3CCC(C)C4)cc2)cc1 (stereo unspecified)	-12	.	.	.	.	.
COc1ccc(C2c3[nH]c4ccccc4c3C[C@H]3C(=O)N(CCCO)CC(=O)N23)cc1OC (stereo partly specified)	22	18%	-18%	-7	-11%	-4
Cc1cccc(NS(=O)(=O)c2cccc(C(=O)NCC3(N4CCCCC4)CCCCC3)c2)c1	-5	?	6.6µM*	.	8.3µM*	.
Cc1cccc(-c2nc(Cn3c(SCc4cccc(C(F)(F)F)c4)nc4ccncc43)c(C)o2)c1	-9	.	.	.	.	.
Cc1ccc(C(=O)Nc2scc(-c3ccccc3)c2C(=O)O)cc1	30	23%	.	.	.	.
O=C(Nc1cc(-c2ccccc2)[nH]n1)c1ccccc1F	77	-10%	191%	105*	0%	42*
CC1=C(C(=O)OCC2CCCO2)C(c2ccc(C)o2)C2=C(CC(c3ccc(N(C)C)cc3)CC2=O)N1 (stereo unspecified)	.	?	?	-11	.	12
O=C(CCn1nc(-c2ccc(Cl)cc2)ccc1=O)NCCc1ccccc1	6	.	.	.	.	.
Cn1c(-c2ccc3ccccc3n2)[n+](C)c2ccccc21	-72*	?	?	72*	0.93µM*	53*
SMILES	HCMV inh	HCV inh	Pf growth 48h	Shiga toxin inh	Pf growth 96h	Cycloheximide cs
CCN(CC)c1nn2c(=O)c(C(=O)NCc3cccc(C)c3)cnc2s1	-16	.	.	.	.	.
COc1ccc(C(=O)C2CCCN(C(=O)c3n[nH]c4c3CCCC4)C2)cc1OC (stereo unspecified)	-35	-12%	12%	30	-1%	16*
Cc1ccc(C(=O)Nc2nnc(SCc3cc(=O)c4c(C)ccc(C)c4[nH]3)s2)cc1	1	.	.	.	.	.
CCc1nc2sc3c(O)cc(=O)[nH]c3c2cc1C	-81*	2%	14%	-12	?	-8
O=C(c1noc2c1CCCC2)N1CCCC(N2CCN(c3ccccc3F)CC2)C1 (stereo unspecified)	.	-24%	?	3	?	1
CCC(=O)Nc1cccc(NC(=S)NC(=O)c2cc3ccccc3o2)c1	49	-24%	357%	72*	41%	35*
Cc1sc(NC(=O)c2ccco2)c(C(c2cccnc2)N2CCC(C)CC2)c1C (stereo unspecified)	-93*	8.9µM*	1.9µM*	2	.	-4
O=C(Nc1ccccn1)c1cc2ccccc2cc1O	.	17%	17%	96*	-19%	31*
O=C(c1cccs1)N1CCCC(c2nc3c(nnn3Cc3ccccc3)c(=O)[nH]2)C1 (stereo unspecified)	-30	7%	8.3µM*	-5	5.9µM*	-4
Cc1ccc(-n2ncc3c(NCc4ccccn4)ncnc32)c(C)c1	-1	-10%	?	11	?	10
CCS(=O)(=O)c1ncc(Cl)c(C(=O)NCc2ccc(OC)cc2)n1	-97*	.	.	.	.	.
COc1ccc(CC(C)NCCC(c2ccccc2)c2ccccc2)cc1 (stereo unspecified)	2	?	?	-10	10µM*	-2
CCC(NC(=O)c1cc(COc2ccc(F)cc2Cl)on1)c1ccncc1 (stereo unspecified)	?	4µM*	-1%	-1	-6%	6.4*
FC(F)(F)c1cc(-c2cccs2)nc2cc(-c3ccccc3)nn12	0	-21%	31%	-3	-19%	10
COc1ccc(N2C(=O)/C(=C/c3cccs3)NC2=S)cc1	0	7%	1%	22*	12%	-1
O=CNc1ccc2c3c(cccc13)-c1ccccc1-2	34	2.8µM*	.	.	.	.
CC(=O)C1=C(O)C(=O)N(c2ccc(S(N)(=O)=O)cc2)C1c1cccc([N+](=O)[O-])c1 (stereo unspecified)	-19	0%	25%	26	36%	-2
C1=C(c2ccc(-c3ccccc3)cc2)Nc2ncnn2C1c1ccco1 (stereo unspecified)	0	20%	7%	92*	19%	31*
COc1ccc(-c2nc3ccccc3n2OC(C)C(=O)O)cc1 (stereo unspecified)	-12	0%	95%	76*	60%	35*
CC(=O)c1ccc(NC(=O)Nc2cccc(Cl)c2)cc1	99	-18%	.	61*	?	37*
